Data: PubChem BioAssay AID425 (Sanford-Burnham Center for Chemical Genomics, 2006)
Where “and” joins values, the source holds several entries; their conditions need not be identical. Equal values may be shown once. Among all 110,000 compounds or so, about 190 (0.17%) were called active. The list comes from a sample in which actives are over-represented; it also holds similar structures and randomly drawn compounds. Measured potencies and affinities stand elsewhere. Values without a mark were called inactive. No stated cut-off is given here; in the data, active means inhibition above about 50%; inactive means the rest.

These compounds were tested against Dual specificity protein phosphatase 6 (Rattus norvegicus) (UniProt Q64346) (assay: inhibition of rat DUSP6 enzyme activity – biochemical, in vitro, primary screen (AID 425;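 further: plate controls were vehicle for no effect and reference inhibitor for full effect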)). Settings: recombinant MKP-3 phosphatase activity, fluorescence; at 20 µM; hits give high values.
Chain of Dual specificity protein phosphatase 6 (Rattus norvegicus) (Q64346 whole entry, looked up): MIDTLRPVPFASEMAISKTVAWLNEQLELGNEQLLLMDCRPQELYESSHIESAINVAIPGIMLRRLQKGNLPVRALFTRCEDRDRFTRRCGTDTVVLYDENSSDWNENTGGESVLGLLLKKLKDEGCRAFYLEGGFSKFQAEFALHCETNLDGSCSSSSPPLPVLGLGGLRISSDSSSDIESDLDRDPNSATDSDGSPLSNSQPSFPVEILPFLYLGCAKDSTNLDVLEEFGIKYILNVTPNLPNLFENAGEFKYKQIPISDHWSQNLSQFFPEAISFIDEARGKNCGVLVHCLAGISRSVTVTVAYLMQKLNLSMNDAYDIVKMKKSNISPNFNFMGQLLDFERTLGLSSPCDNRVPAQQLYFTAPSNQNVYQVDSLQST

Compound	inhibition
O=C1c2ccccc2-c2onc3ccc(Sc4ccccc4)c1c23	7.7%
Cc1ccc(S(=O)(=O)/N=C2\C=C(n3cnc4ccccc43)C(=O)c3ccccc32)cc1	36.8%
COc1ccc(Cl)cc1NC(=O)c1cc2nc(-c3ccccc3)cc(C)n2n1	63.8% (active)
Cc1cc(/C=C2\C(=O)NC(=S)N(c3cccc(Cl)c3)C2=O)c(C)n1C	-0.4%
Oc1ccccc1/C=N/Nc1cc(N2CCCCC2)nc(N2CCCCC2)n1	-0.5%
Cc1cccc(N2CCN(C(=O)c3ccc(Cl)c(Cl)c3)CC2)c1C	3.8%
CN=C(Nc1ccc(F)cc1)SC1CC(=O)N(c2ccccc2F)C1=O (stereo not given)	1.3%
O=c1/c(=C/c2ccc(-c3ccccc3)o2)sc2nc3ccccc3n12	-5.1%
O=C1C=C/C(=N\S(=O)(=O)c2ccc(F)cc2)c2ccccc21	-2%
O=C(O)c1ccc(-n2cccc2)cc1O	4.3%
O=c1c2ccc(Br)c3cccc(c32)c2nc3cccc4cccc(c43)n12	2.3%
C=CCn1c(SCC(=O)NCc2cccs2)nnc1C1CCCCC1	-0.2%
O=C(O)c1ccc(N=Cc2ccc([N+](=O)[O-])s2)cc1	83.1% (active)
CCOC(=O)c1nc2ccccc2s1	-6.5%
CN1C(=O)/C(=C2\SC(=S)N(CC(=O)O)C2=O)c2ccccc21	2%
O=C(NCC1CCCO1)c1cc2nc(-c3ccco3)cc(C(F)(F)F)n2n1 (stereo not given)	0.3%
CCOCCOC(=O)c1ccc(NC(=O)/C=C/c2ccc(OC)c(Br)c2)cc1	2.5%
COc1ccc(S(=O)(=O)Nc2cccc([N+](=O)[O-])c2C)cc1	-0.4%
O=c1[nH]c(=S)n(-c2cccc(Cl)c2)c(O)c1/C=C1/C=CC=N1	9%
O=C(O)c1ccccc1-c1ccccc1/C=N/O	-1.8%
CCOC(=O)Cc1csc(NC(=O)CN(C)S(=O)(=O)c2cccc3cccnc23)n1	-9.4%
O=C1NC(=S)N/C1=C/c1ccc(-c2cc([N+](=O)[O-])ccc2Cl)o1	36.3%
O=C(Nc1cccc2c1CCCC2)c1ccco1	-7%
COc1cc(/C=C2/SC(=S)NC2=O)c([N+](=O)[O-])cc1OC	50.1% (active)

Compound	inhibition
CCOc1ccc(CCNc2nc3c(c(=O)n(C)c(=O)n3C)n2CC)cc1OCC	-1%
O=C(NCCNc1ccc([N+](=O)[O-])cc1Cl)c1ccccc1Cl	1.6%
COc1ccc(C2=NN(CN3C(=O)C(=O)c4ccccc43)C(c3ccccc3)C2)cc1 (stereo not given)	1.1%
COc1ccc(NC(=O)C2CCC(C)(C(=O)O)C2(C)C)cc1 (stereo not given)	-6.7%
COc1ccc(CNS(=O)(=O)c2ccc([N+](=O)[O-])cc2)cc1	-4%
Cc1ccc(C(=O)Nc2ccccc2C(=O)N2CC(C)OC(C)C2)cc1 (stereo not given)	1.8%
CCOC(=O)C(C(=O)OCC)c1cc(Br)c2noc3c2c1C(=O)c1ccccc1-3	23.6%
O=C1NC(=S)N(c2ccccc2F)C(=O)/C1=C/c1ccc(Sc2ccccc2)o1	7.1%
O=C(Nc1ccc(Cl)c(-c2nc3ccccc3[nH]2)c1)c1cc2ccccc2o1	5%
O=C(O)C1Nc2ccc([N+](=O)[O-])cc2C2C=CCC12 (stereo not given)	63.7% (active)
COc1cccc(N2C(=O)/C(=C/c3ccccc3[N+](=O)[O-])SC2=S)c1	3%
COc1ccc(NC(=O)Cn2nnc(C(N)=O)c2N)c(OC)c1	-7.2%
Cc1ccc(-c2nnn(CC(=O)N(Cc3ccccc3)C(C(=O)NC3CCCC3)c3ccncc3)n2)o1 (stereo not given)	-0.8%
CCc1ccc(S(=O)(=O)Nc2ccc(OC(=O)c3ccc(Cl)cc3)cc2)cc1	0.4%
C=C(C)Cn1c(SCC(=O)NN)nnc1-c1ccc(Br)cc1	2.7%
O=[N+]([O-])c1ccc(C2Nc3ccc([N+](=O)[O-])cc3C3C=CCC32)cc1 (stereo not given)	6.6%
Cc1ccc(S(=O)(=O)NCC(=O)N(CCc2ccccc2)CC(=O)NCc2ccco2)cc1	-4.7%
O=C(Nc1ccc(Br)cc1)N1CCCCCCC1	-0.5%
COc1ccc(S(=O)(=O)Nc2cc(C)c(O)c(S(=O)(=O)c3ccccc3)c2)cc1	-2.6%
COc1cccc(/C=N/n2c(SC)nnc2-c2ccccc2)c1O	-6.8%
Cc1ccc(S(=O)(=O)Nc2cc(C)c(O)c(Sc3ncn[nH]3)c2)cc1	4.4%
CCC(C)NC(=O)/C(=C\c1ccc(OC(C)=O)c(OC)c1)NC(C)=O (stereo not given)	97.1% (active)
Cc1cc(=O)n2[nH]c(C)c(-c3ccc(Cl)cc3)c2n1	-8.5%
O=C1C(Cl)=C/C(=N\S(=O)(=O)c2ccc(Cl)cc2)C(Cl)=C1Cl	-1%

Compound	inhibition
CN(C)c1ccc(C(C2=C(O)CC(C)(C)CC2=O)C2=C(O)CC(C)(C)CC2=O)cc1	3.2%
O=[N+]([O-])c1cc(N=Cc2ccc(Br)s2)ccc1Cl	0.8%
Cc1cccc(N=Cc2ccc([N+](=O)[O-])s2)c1	49.9%
COc1ccc(C2(O)CC3CCC(C2)N3c2cc(C)nc(-c3ccccc3)n2)cc1 (stereo not given)	7.5%
O=C1NC(=S)N(c2ccccc2F)C(=O)/C1=C/c1ccc(I)o1	91.2% (active)
O=c1/c(=C\c2ccc(-c3cccc(Cl)c3)o2)sc2nc3ccccc3n12	0.1%
CCOCCOC(=O)c1cccc(NC(=O)/C=C/c2ccc(Cl)cc2Cl)c1	3.2%
Cc1ccc(-n2[nH]c(=O)c(/C=c3/c(C)c(C#N)c4nc5ccccc5n4c3=O)c2O)cc1C	66.8% (active)
O=C(COc1ccc(=O)n(-c2ccccc2)n1)Nc1ccccc1	1.2%
CCn1cc(C(=O)NC2CCC(C)CC2)c(=O)c2cc(S(=O)(=O)N3CCCCC3)ccc21 (stereo not given)	56.1% (active)
CCOC(=O)c1ccc(N2C(=O)C(O)=C(C(C)=O)C2c2ccccn2)cc1 (stereo not given)	-5.9%
COc1ccc(/C=C2/C(=N)N3N=C(C(C)C)SC3=NC2=O)cc1OC	0%
CC1CC(=O)c2cnc(NCC3CCCO3)nc2C1 (stereo not given)	-7.6%
Oc1ccc(N=Nc2ccc(Cl)cc2)c2cccnc12	2.7%
CCN1C(=O)N(COC(C)=O)C2C1N(COC(C)=O)C(=O)N2CC (stereo not given)	3.5%
CC(C)N(Cc1nc(-c2ccccc2)no1)C(=O)Cc1ccccc1	-1.5%
CCc1ccc(C=NC23CN4CN(CN(C4)C2)C3)s1	-1.3% and -8.8%
CCn1c(=O)cc(SCC(=O)Nc2ccc3c(c2)OCCO3)c2ccccc21	2.8%
Cc1ccc(S(=O)(=O)/N=C2\C=CC(=O)C=C2Cl)cc1	-0.1%
Nc1nnc(SCc2coc(-c3ccc(Cl)cc3)n2)s1	-7.1%
O=C1CC(Nc2ccccc2)C(=O)N1Cc1ccccc1 (stereo not given)	1.4%
Cn1c(CCNC(=O)c2ccccc2F)nnc1SCc1nc2ccccc2c(=O)[nH]1	-5.4%
O=C(NC(Nc1ccc([N+](=O)[O-])cc1)C(Cl)(Cl)Cl)c1cccc(I)c1 (stereo not given)	1.1%
CC(=O)CC(=O)Nc1ccc(C)c(Cl)c1	-2.2%

Compound	inhibition
CSc1nc(NCCOCCO)c2sc3nc(-c4ccco4)c4c(c3c2n1)CCC4	-0.3%
COc1ccc(-n2c(O)c(/C=C3\C=CC=N3)c(=O)[nH]c2=O)cc1	2.1%
Cc1ccc(C)n1-c1ccccc1C(=O)O	72.7% (active)
Cc1nc(SCC(=O)Nc2ccc(F)cc2)c2oc3ccccc3c2n1	-2.1%
COc1ccc(/C=N/Nc2nnc(-c3ccccc3)c(-c3ccccc3)n2)cc1	0.6%
O=C1/C(=C/c2cccc3ccccc23)SC(=S)N1Cc1ccco1	1.1%
COc1cc(C=C2C(=O)c3ccccc3C2=O)cc(Br)c1OCC(=O)O	3.3%
Cc1ccc(NC(=O)Cn2nc(C)c3ccccc3c2=O)cc1F	-2.5%
COc1cc2c(C#N)c(N3CCOCC3)nc(N)c2c(N)n1	-5.5%
O=C(CN1CCCCCC1)Nc1cccc2c1OCO2	0.2% and -9.3%
CC(C)(C)C(=O)/C=C(\N)c1ccccn1	-3.7%
O=C(CCCC(=O)OCC(F)(F)C(F)F)Nc1ccc(F)cc1F	-2.5%
COc1cc(C(=O)NC(NC(=S)Nc2ccc(C(C)=O)cc2)C(Cl)(Cl)Cl)cc(OC)c1OC (stereo not given)	3.5%
COc1ccc(C2CC(=O)C3=C(C2)Nc2ccccc2NC3c2cccs2)cc1 (stereo not given)	3.6%
c1ccc(-c2nnc(-c3ccccn3)nc2-c2ccccc2)cc1	-0.7%
O=C1c2ccccc2C(=O)c2c1c(-c1ccccc1)nn2-c1ccccc1	1.2%
Cc1ccc(S(=O)(=O)NC(=O)N2CCc3ccccc32)cc1	4.5%
O=C(O)c1cc(O)ccc1NC(=O)C(c1ccccc1)c1ccccc1	4.4%
CCn1c(/N=C/c2c(O)ccc3ccccc23)nc2ccccc21	78.4% (active)
CCC(C)(C)NC(=O)C1CCN(c2nc(C)cc(C)n2)CC1	-18.2%
CCOC(=O)CNC(=O)CSc1nnc(Cn2cnc3ccccc32)n1C	-4.9%
COc1cccc(C(=O)NNC(N)=O)c1	-2.5%
CC(=O)N(C)C1=C(Cl)C(=O)c2ccccc2C1=O	54.9% (active)
